Among the data in PubChem BioAssay (NCATS) are Potency values, retold here.

Results filed as inconclusive are left out. Where a call stands in place of a potency, no number is given. The source made the active and inactive calls. Calls come from the whole dose curve; as a rule, active = well fitted inhibition curve with a large enough effect; inconclusive = small, poorly fitted or top-dose-only effect; inactive = no such curve, though single readings can be large or run the other way.
Potency is the fitted concentration of half-maximal effect.

The assay in a line: NS1 protein of Zika virus - qHTS assay to identify small molecule inhibitors in human HEK 293 cells (AID 1347053). Note: nearly all actives have a fitted effect of over 55% in size. The conditions noted are these: HEK293 ZIKV MR766 infection, NS1 TR-FRET, 24 h; series mostly up to 46.1 µM. The source says:
National Center for Advancing Translational Sciences [NCATS]
Johns Hopkins University School of Medicine
The non-structural 1 (NS1) protein of zika virus is known to associate with the viral replication complex. This cell-based TR-FRET ZIKV NS-1 assay measures the increased NS-1 protein in human HEK 293 cells after a 24-hour Zika virus infection by a TR-FRET assay readout. A decrease in the Time-resolved fluorescence energy transfer (TR-FRET) signal in this assay by small molecule treatment indicates an inhibitory effect of the small molecule on the expression of Zika virus NS1 correlating with Zika virus replication.
HEK 293 cells were cultured in EMEM (ATCC, Cat. # 30-2003) medium with 10% fetal bovine serum (GE healthcare Life Sciences, Cat. # SH30071.03), and 1% Pen/Strep (Gibco, Cat. # 15140-122). Cells were seeded in the assay plate and incubated at 37 C with 5% CO2 for 20 hours. Compounds were added to cells and incubated for one hour before addition of ZIKV MR766 strain solution to cells (MOI = 0.5). After an incubation at 37 C for 24 hours, the reagent mixture of TR-FRET ZIKV NS1 assay using two anti-ZIKV NS1 antibodies was added to assay plates. The TR-FRET signals in assay plates were measured using an Envision plate reader (PerkinElmer). Data were normalized by using the cell-containing wells without ZIKV as a negative control (0% NS-1) and wells containing ZIKV infected cells as a positive control (100% NS-1 level).
Background: Quantitative high-throughput screening tests each substance at several concentrations.
Turning to `CCOC(=O)O[C@]1(C(=O)OCCl)CC[C@@H]2[C@H]3CCC4=CC(=O)C=C[C@]4(C)[C@@H]3[C@@H](O)C[C@@]21C`, the Potency result is “inactive”.

For the compound `Cc1cnc(C(=O)O)c[n+]1[O-]`, the Potency result was “inactive”.

Turning to `CC1(C)O[C@H]2C[C@@H]3[C@H]4CCC5=CC(=O)C=C[C@]5(C)[C@@]4(F)[C@@H](O)C[C@]3(C)[C@]2(C(=O)CO)O1`, the Potency entry was “inactive”.

Turning to `OC[C@@H](O)[C@H](O)[C@H](O)[C@@H](O)CO`, the Potency result is “inactive”.

As for `CCCNC(=O)NS(=O)(=O)c1ccc(Cl)cc1`, the Potency result is “inactive”.

As for `O=c1cc(N2CCOCC2)oc2c(-c3cccc4c3sc3ccccc34)cccc12`, the Potency was 18.7 µM (active).

For `COC1CCC(N(C(=O)C2CCC(C)CC2)c2cc(C3=CCCCC3)sc2C(=O)O)CC1` (stereo not given), the Potency entry is “inactive”.

In the case of `CCCCCCCCCCCC1=C(O)C(=O)C=C(O)C1=O`, the Potency result was “inactive”.

As for `Clc1ccc(C(c2ccc(Cl)cc2)n2cc[n+](CC(OCc3ccc(Cl)cc3Cl)c3ccc(Cl)cc3Cl)c2)cc1` (stereo not given), the Potency is 11.8 µM (active).

As for `CCN(CC)CCNC(=O)c1ccc(N)cc1`, the Potency result was “inactive”.

For `CC(C)(C)COc1ccc(-n2cc(C(=O)O)cn2)cc1C#N`, the Potency entry is “inactive”.

For `COc1cc2nc(-c3ccc(N4CCN(C)CC4)cc3)nc(NCCN3CCOCC3)c2cc1OC`, the Potency is 0.332 µM (active).

With `COc1cc(NC(=O)c2ccc(-c3ccc(Cl)cc3)o2)cc(OC)c1`, the Potency entry is “inactive”.

As for `NC[C@@H]1O[C@@H](O[C@H]2[C@@H](O)[C@H](O[C@@H]3[C@@H](O)[C@@H](N)C[C@H](N)[C@H]3O[C@H]3O[C@H](CN)[C@@H](O)[C@@H](O)[C@H]3N)O[C@H]2CO)[C@H](N)[C@@H](O)[C@@H]1O`, the Potency result is “inactive”.

With `O=C(Nc1cc(Cl)cc2c1[nH]c1cnccc12)c1cccnc1`, the Potency entry was “inactive”.

Turning to `N#CC1(c2ccc(NC(=O)c3cccnc3NCc3ccncc3)cc2)CCCC1`, the Potency result is “inactive”.

As to `N[C@H](CSC(c1ccccc1)(c1ccccc1)c1ccccc1)C(=O)O`, the Potency entry is “inactive”.

Take `O=c1[nH]cnc2c1ncn2[C@H]1CC[C@@H](CO)O1`: the Potency result is “inactive”.

Regarding `CN(C)CCC(c1ccccc1)c1ccccn1` (stereo not given), the Potency result was “inactive”.

Consider `CC(C)(C(=O)NCC(F)(F)C(F)(F)F)C(=O)N[C@@H]1C(=O)Nc2ccccc2-c2ccccc21`, for which the Potency result is “inactive”.

As to `O=C(O)Cc1cccc2ccccc12`, the Potency entry was “inactive”.

As to `CC=CC[C@@H](C)C(=O)[C@H]1C(=O)N[C@@H](C(C)C)C(=O)N(C)CC(=O)N(C)[C@@H](CC(C)C)C(=O)N[C@@H](C(C)C)C(=O)N(C)[C@@H](CC(C)C)C(=O)N[C@@H](C)C(=O)N[C@H](C)C(=O)N(C)[C@@H](CC(C)C)C(=O)N(C)[C@@H](CC(C)C)C(=O)N(C)[C@@H](C(C)C)C(=O)N1C`, the Potency entry was “inactive”.

`c1cc(-c2sc(-c3ccncc3)c(-c3ccncc3)c2-c2ccncc2)ccn1`: the Potency result is “inactive”.

As for `CN(C)C1CCN(C(=O)c2ccc(NC(=O)Nc3nc(N4CCOCC4)nc(N4CCOCC4)n3)cc2)CC1`, the Potency is 0.418 µM (active).

In the case of `CC=CCC=CCCC(=O)[C@H]1O[C@@H]1C(N)=O`, the Potency result is “inactive”.

As for `O=C(N[C@@H](c1ccccc1)[C@@H]1CCCCN1)c1cccc(C(F)(F)F)c1Cl`, the Potency result was “inactive”.

As for `O=c1cc(-c2ccc(O)cc2)oc2cc(O)cc(O)c12`, the Potency result was “inactive”.

On to `CC(C)C(=O)Oc1ccc(CO)cc1[C@H](CCN(C(C)C)C(C)C)c1ccccc1`, for which the Potency entry is “inactive”.

On to `O=C(O)[C@H]1O[C@H](Oc2cc3oc(-c4ccccc4)cc(=O)c3c(O)c2O)[C@H](O)[C@@H](O)[C@H]1O`, for which the Potency entry is “inactive”.

On to `CCC(=O)NC[C@H](Cc1ccc(OCCc2nc(-c3ccccc3)oc2C)cc1)NC(C)=CC(=O)c1ccc(C(F)(F)F)cc1`, for which the Potency is 16.6 µM (active).

Take `O=C(O)c1ccccc1C(=O)Nc1ccc(-c2ccccc2)cc1`: the Potency result is “inactive”.

Take `O=C(Nc1ccccc1Br)N[C@@H]1CCN(c2ccc(C(F)(F)F)cn2)C1`: the Potency result is “inactive”.

Regarding `CC[C@@H]1C=C(C)C[C@H](C)C[C@H](OC)[C@H]2O[C@@](O)(C(=O)C(=O)N3CCCC[C@@H]3C(=O)O[C@H](C(C)=C[C@@H]3CC[C@H](Cl)[C@H](OC)C3)[C@H](C)[C@@H](O)CC1=O)[C@H](C)C[C@H]2OC`, the Potency was 23.5 µM (active).

Consider `NC1=N[C@@]2(c3cc(NC(=O)c4ccc(F)cn4)ccc3F)COC[C@@H]2CS1`, for which the Potency result is “inactive”.

Turning to `O=c1c(-c2ccc(O)cc2)coc2cc(O[C@@H]3O[C@H](CO)[C@H](O)[C@H](O)[C@H]3O)ccc12`, the Potency result was “inactive”.

Regarding `C[C@H](NC(=O)C(=O)Nc1ccccc1C(C)(C)C)C(=O)N[C@@H](CC(=O)O)C(=O)COc1c(F)c(F)cc(F)c1F`, the Potency result was “inactive”.

As to `O=C(Nc1c(Cl)cncc1Cl)c1ccc(OC(F)F)c(OCC2CC2)c1`, the Potency entry was “inactive”.

Turning to `CC#CCn1c(N2CCC[C@@H](N)C2)nc2c1c(=O)n(Cc1nc(C)c3ccccc3n1)c(=O)n2C`, the Potency result was “inactive”.

Take `O=C(O)c1cc(O)c2c(c1)C(=O)c1cccc(O)c1C2=O`: the Potency entry was “inactive”.

`CC(=O)N[C@@H](CS)C(=O)O`: the Potency entry is “inactive”.
